EPAC1 ag: agonists of human EPAC1. Potency, µM (doses to about 154 µM), inactives show at the highest dose activation, usual class: activators. actives 0.073% (n = 360,000). AID 720707. EPAC1 agonist qHTS, biochemical assay; response scale: 100% = response to 6.5 mM cAMP. O95398; note: nearly all actives have a fitted effect of over 60% in size
Target sequence (O95398 whole entry, looked up): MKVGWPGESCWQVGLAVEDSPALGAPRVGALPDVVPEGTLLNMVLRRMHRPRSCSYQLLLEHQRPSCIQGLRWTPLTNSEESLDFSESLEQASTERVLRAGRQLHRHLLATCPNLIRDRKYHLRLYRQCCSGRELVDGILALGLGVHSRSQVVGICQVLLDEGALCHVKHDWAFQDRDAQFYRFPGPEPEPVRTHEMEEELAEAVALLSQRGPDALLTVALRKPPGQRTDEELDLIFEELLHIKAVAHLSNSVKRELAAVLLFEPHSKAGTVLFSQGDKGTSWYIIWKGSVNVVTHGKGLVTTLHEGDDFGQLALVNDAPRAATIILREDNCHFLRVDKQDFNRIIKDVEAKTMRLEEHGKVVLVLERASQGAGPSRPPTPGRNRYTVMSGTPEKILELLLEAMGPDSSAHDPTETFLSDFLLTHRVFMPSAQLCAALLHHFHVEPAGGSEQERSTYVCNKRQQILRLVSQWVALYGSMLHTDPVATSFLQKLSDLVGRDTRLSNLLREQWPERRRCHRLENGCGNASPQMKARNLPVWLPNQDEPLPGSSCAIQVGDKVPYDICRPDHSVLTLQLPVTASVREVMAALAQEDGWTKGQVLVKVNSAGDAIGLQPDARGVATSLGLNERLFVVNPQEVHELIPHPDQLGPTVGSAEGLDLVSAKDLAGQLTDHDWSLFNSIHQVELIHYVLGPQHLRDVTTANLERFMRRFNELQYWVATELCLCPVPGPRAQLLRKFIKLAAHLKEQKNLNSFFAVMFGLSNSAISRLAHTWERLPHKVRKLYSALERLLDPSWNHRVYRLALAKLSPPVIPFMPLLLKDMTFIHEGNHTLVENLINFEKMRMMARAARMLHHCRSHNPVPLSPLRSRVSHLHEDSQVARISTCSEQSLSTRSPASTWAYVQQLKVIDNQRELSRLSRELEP
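Compounds were pinned as a concentration titration into mixtures of EPAC1 (100 nM), BODIPY-GDP-loaded Rap1B (250 nM) and GDP (50 uM). After 5 min at room temperature, fluorescence was followed for 30 min; activity was scaled to 6.5 mM cAMP.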
USP1 inh: inhibitors of human USP1/UAF1 deubiquitinase; Potency, µM (series often up to 57.1 µM), inactives show at the highest dose activity change, negative = inhibition, hits mostly inhibitors; recombinant USP1/UAF1, Ub-Rhodamine cleavage fluorescence; O94782; actives 0.23% (n = 390,000); note: % is set by controls: 0 for no effect and ±100 for the full control effect; nearly all actives have a fitted effect of over 60% in size
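1 nM enzyme complex + cpd, 15 min RT; start with Ub-Rho 150nM final; kinetic fluorescence ex 480/em 540, 6 reads q60 s. Buffer 50mM HEPES pH 7.8, 0.5mM EDTA, 0.1 mg/ml BSA, 1mM TCEP, 0.01% Tween-20.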
EPAC1 antagonist: EPAC1 (human) antagonism | O95398 | EPAC1 GEF assay, Rap1b-BODIPY-GDP exchange fluorescence | Potency, µM (series often up to 115 µM), for inactives: at the top dose activity change, negative = inhibition, actives largely listed as inhibitors | actives 0.14% (n = 360,000) | AID 720709;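 note: plate controls were vehicle for no effect and positive control for full effect; nearly all actives have a fitted effect of over 50% in size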
EPAC2 antagonist: antagonists of human EPAC2. Q8WZA2. EPAC2 GEF exchange of Rap1B-BODIPY-GDP, fluorescence. Potency, µM (titrated, usually from 114 µM), without a hit: at the highest dose activity, negative = inhibition, most hits filed as inhibitors. actives 0.18% (n = 360,000); note: % is set by controls: 0 for no effect and ±100 for the full control effect; nearly all actives have a fitted effect of over 45% in size
EPAC2 ag: agonists of human EPAC2 (RAPGEF4). actives 0.079% (n = 360,000). Potency, µM (highest dose often 154 µM), for the others: at the highest dose activation, hits mostly activators. EPAC2 activation, biochemical qHTS; response scale: 100% = 6.5 mM cAMP response. Q8WZA2; note: nearly all actives have a fitted effect of over 50% in size
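Compounds were titrated in qHTS against a Rap1B-BODIPY-GDP (250 nM) complex with EPAC2 (100 nM) and GDP (50 uM). BODIPY-GDP release tracked at 480/540 nm over 30 min at room temperature, normalized to 6.5 mM cAMP.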
USP2a inh: USP2a (human) protease inhibition; O75604; USP2 core, Ub-CHOP2 coupled fluorogenic reporter, 485/531; Potency, µM (top dose mostly 38.3 µM), for inactives: at the top dose activity change, negative = inhibition, most hits filed as inhibitors; actives 0.01% (n = 330,000); AID 463254;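 note: plate controls were DMSO wells for no effect and full inhibition by NEM control for full effect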
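Deubiquitinase activity read as fluorescence (485/531 nm) after Ub-CHOP2 cleavage activates the enterokinase reporter on its substrate; USP2 core 10nM, Ub-CHOP2 and substrate 25nM each, 30min compound preincubation then 60min RT; data normalized to NEM, curves fitted.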
Active calls of the source: *; i = inactive; ? = inconclusive; / = no result given. Compounds with a hit are over-represented: about 0.44% of the library has one in this group of screens. Calls come from the whole dose curve; as a rule, active = well fitted curve in the direction sought with a large enough effect; inconclusive = small, poorly fitted or top-dose-only effect, or another doubt; inactive = no such curve, though single readings can be large; an effect the other way counts as inactive or inconclusive. Potency is the fitted concentration of half-maximal effect.

SMILES | EPAC1 ag | USP1 inh | EPAC1 antagonist | EPAC2 antagonist | EPAC2 ag | USP2a inh
O=c1c2ccccc2nc(/C=C/c2ccccc2)n1CCc1ccccc1 | 0% | -10% | -12% | 0% | -1% | -3%
COc1cc(Cl)c(C)cc1NC(=O)CSc1cc(Cl)ccc1Cl | 7% | -21% | 25µM* | 15% | -5% | -3%
Fc1ccc(-[n+]2nc(Nc3ccccc3)sc2-c2c3ccccc3cc3ccccc23)cc1 | -18% | ? | -26% | -6% | 11% | -3%
COc1ccc(NC(=O)NS(=O)(=O)c2ccc(C)cc2)cn1 | 100µM* | ? | 109% | 27% | 11% | ?
O=C(NCCO)c1ccc2nc(-c3ccco3)c(-c3ccco3)nc2c1 | -1% | 32µM* | ? | 2% | -3% | 4%
O=C(CCl)N1c2ccccc2Oc2ccc3ccccc3c21 | ? | 22µM* | 83% | 1% | 2% | /
C#CCOCCOCCOCCNc1nc(N2CCOCC2)nc(N2CCN(C(=O)CCCCCCCCCCNC(=O)[C@@H]([C@H](C)CC)n3cc(CCCCCN)nn3)CC2)n1 | 2% | -18% | -8% | 6% | -5% | -4%
CCOc1ccc(N=Nc2ccc(O)c3ncccc23)cc1 | 1% | -31% | 7% | 4% | 2% | 2%
COc1ccc(C2CC(c3cccs3)=NN2c2ccc(C=O)cc2)cc1 (stereo not given) | 89µM* | ? | 109% | 22% | 14% | ?
COC1OC(COC(=O)c2ccccc2)C(OC(=O)c2ccccc2)C1OC(=O)c1ccccc1 (stereo not given) | 17% | -15% | -12% | -1% | 8% | -11%
CCOc1ccc2c(ccc(/C=C/c3cc(C)c4cccnc4c3O)[n+]2C)c1 | 63µM* | -25% | 35µM* | 40µM* | ? | /
Cc1ccc(NS(=O)(=O)c2ccc(C(=O)N3CC(C)CC(C)C3)cc2)cc1 (stereo not given) | 100µM* | -27% | -12% | -18% | 4% | 1%
COc1cc(C(=O)c2ccccc2)c([N+](=O)[O-])cc1OC | -9% | -14% | -3% | 79µM* | 3% | -1%
Cc1ccc(NS(=O)(=O)c2cc([N+](=O)[O-])ccc2NNC(=S)Nc2cc(C)ccc2C)c(C)c1 | 14% | -14% | -13% | -4% | -5% | -12%
CCCCCc1c(-c2ccccc2F)ncn1CCc1ccccc1OC | -9% | / | -21% | ? | 0% | /
COc1ccc(/C=C2/C(=O)N(CC3CCCO3)C(=S)N2C)c(OC)c1 (stereo not given) | -285% | 56% | 50µM* | 451% | i | 2%
COc1ccc(-c2nn(C)c3sc(C(=O)N4CCN(c5cccc(C)c5C)CC4)cc23)cc1OC | / | -15% | / | / | / | /
CSc1nc(N2CCOCC2)c2c3c(sc2n1)CCCC3 | 5% | -22% | -10% | 18µM* | 3% | 2%
Cc1ccc(-c2nn(CC(=O)NC3CCCCC3)c3c2cnc2ccc(F)cc23)cc1C | / | 10% | / | / | / | /
CCCc1nn2c(=O)cc(COC(=O)c3ccc(NC(=O)COc4ccccc4F)cc3)nc2s1 | / | -20% | / | / | / | /
COc1cc(/C=C2\SC(=O)N(CC(=O)Nc3cccc(C)c3)C2=O)cc([N+](=O)[O-])c1O | 7% | -26% | ? | 50µM* | -15% | 3%
COc1cccc(NC(=O)c2oc3ccccc3c2NC(=O)c2ccc(F)c(F)c2)c1 | / | 14% | / | / | / | /
CCC(=O)OC1(C)C(=O)C2=COC(c3ccc(OC)cc3)=CC2=C(Br)C1=O (stereo not given) | 13% | 35µM* | ? | 11% | 26% | 1%
CCOc1cc(/C=C2\SC(=O)N(CC(=O)Nc3ccccc3F)C2=O)cc([N+](=O)[O-])c1O | -17% | -13% | ? | ? | -18% | -3%
CCOc1cccc(CNc2ccc(O)cc2)c1OCc1ccccc1Cl | 15% | ? | 28µM* | -8% | -15% | -3%
O=C(Nc1sc2c(c1C(=O)O)CCCC2)c1ccc(Cl)cc1 | -10% | -21% | 28µM* | -14% | -2% | 1%
